Experimental data from PubChem BioAssay (EPA / NIEHS).
“And” between values parts separate entries of the source, which are not always exact repeats. Equal values may be shown once. Results filed as inconclusive are left out. The source holds several records for some structures; these can differ, active in one and inactive in another. The source made the active and inactive calls. How the source made its calls, unless noted: active means hit-call score of the fitted dose curve at least 0.9, where 1 is the maximum; inactive means score below 0.9.

Key:
[1] = target: Myc proto-oncogene protein (Homo sapiens) (UniProt P01106); test: ATG_Myc_CIS: Attagene CIS-FACTORIAL HepG2 Assay for human Myelocytomatosis (Myc) Proto-Oncogene Transcription Factor (AID 2282990); conditions: HepG2, Attagene cis-reporter transcription factor activity; actives raise or lower the signal
In short: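 DMSO-normalised, bidirectionally fitted reporter mRNA signal. HepG2 cells transfected with cis reporter constructs, treated 24 h; transcripts detected by RT-PCR, 6-FAM primer extension and CE.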

[2] = ATG_NF_kB_CIS: Attagene CIS-FACTORIAL HepG2 Assay for human Nuclear Factor Kappa B (NF-kB) (AID 2282991); conditions: HepG2 Attagene cis-factorial NF-kB reporter mRNA; actives raise or lower the signal
In short: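 HepG2, transient multi-reporter transfection, cis promoter elements (endogenous TFs). 24 h exposure. Total RNA → RT → PCR → 6-FAM label → HpaI → CE. Gain/loss vs DMSO.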

[3] = ATG_NRF2_ARE_CIS: Attagene CIS-FACTORIAL HepG2 Assay for human Nuclear Factor Erythroid 2 Related Factor 2 (NFR2) response to Antioxidant Response Elements (ARE) (AID 2282992); conditions: HepG2 Attagene ARE/NRF2 reporter, transcription factor activity; actives raise or lower the signal;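 on AC50: reporter mRNA level measured by RT-PCR and capillary electrophoresis fluorescence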
In short: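 Endogenous transcription factor activity in human liver HepG2 cells is tracked via a cis-element-driven reporter within a multiplexed set. mRNA induction is read by RT-PCR and capillary electrophoresis after 24 h, with DMSO as baseline.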

[4] = ATG_Oct_MLP_CIS: Attagene CIS-FACTORIAL HepG2 Assay for human Octamer-Binding Transcription Factor (Oct) (AID 2282993); conditions: HepG2 Attagene cis-factorial Oct reporter, mRNA; actives raise or lower the signal
In short: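 Read-out: reporter mRNA via RT-PCR plus capillary electrophoresis of 6-FAM-labelled fragments. Transiently transfected HepG2, 24 h exposure, endogenous TF activity on cis elements. Gain or loss of signal fitted relative to DMSO.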

[5] = target: Cellular tumor antigen p53 (Homo sapiens) (UniProt P04637); test: ATG_p53_CIS: Attagene CIS-FACTORIAL HepG2 Assay for human p53 Transcription Factor (AID 2282994); conditions: HepG2 p53 cis-element reporter, Attagene mRNA; actives raise or lower the signal
In short: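 Steps: transfect HepG2 with multiplexed cis reporter constructs; dose chemicals 24 h; extract RNA, reverse-transcribe, PCR-amplify reporter sequences; FAM-label, HpaI-digest, resolve fragments by CE. Activity fitted both directions relative to DMSO.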

[6] = BSK_3C_TissueFactor: BioMAP Diversity Plus: 3C Assay for Tissue Factor Biomarker Activity (AID 2282997); conditions: BioMAP 3C HUVEC, tissue factor biomarker readout; actives raise or lower the signal
In short: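 After a 24 h chemical exposure of primary human umbilical vein endothelial cells, Tissue Factor levels were quantified by ELISA.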

[7] = BSK_3C_uPAR: BioMAP Diversity Plus: 3C Assay for Urokinase-type plasminogen activator receptor (uPAR) Biomarker Activity (AID 2282998); conditions: BioMAP 3C HUVEC, uPAR biomarker ELISA; actives raise or lower the signal
In short: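 HUVEC primary cells; 24 h post-dose; uPAR by ELISA; gain or loss of signal fitted bidirectionally vs DMSO baseline.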

[8] = BSK_4H_Eotaxin3: BioMAP Diversity Plus: 4H Assay for Eotaxin 3 Biomarker Activity (AID 2283000); conditions: primary human endothelial cells (HUVEC); actives raise or lower the signal
In short: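 Chemicals were added to human umbilical vein endothelium cultures, and Eotaxin-3 was quantified by ELISA at 24 h. Values were derived by bidirectional fitting with DMSO serving as negative control and activity baseline.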

[9] = target: human Peroxisome Proliferator-activated Receptor delta (PPARd), PPARD (gene 5467) (UniProt Q03181); test: ATG_PPARd_TRANS: Attagene TRANS-FACTORIAL HepG2 Assay for human Peroxisome Proliferator-activated Receptor delta (PPARd) (AID 2283002; active means hit-call score of the fitted dose curve at least 0.9, where 1 is the maximum)
In short: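 Measured quantity: GAL4-UAS reporter transcript induction in HepG2 after 24 h chemical dosing, with NR-Gal4 chimeras supplied by transient transfection. Detection by RT-PCR and capillary electrophoresis; upward fit against DMSO.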

[10] = read-out: Intercellular Adhesion Molecule 1 (ICAM1), ICAM1 (gene 3383); test: BSK_3C_ICAM1: BioMAP Diversity Plus: 3C Assay for Intercellular Adhesion Molecule 1 (ICAM1) Biomarker Activity (AID 2283003); conditions: primary human endothelial cells (HUVEC); actives raise or lower the signal
In short: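 ELISA read-out of ICAM-1; HUVEC (primary human), 3C system, 24 h post-dosing; bidirectional fit vs DMSO baseline.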

[11] = target: human Retinoic Acid Receptor beta (RARb), RARB (gene 5915) (UniProt P10826); test: ATG_RARb_TRANS: Attagene TRANS-FACTORIAL HepG2 Assay for human Retinoic Acid Receptor beta (AID 2283004; active means hit-call score of the fitted dose curve at least 0.9, where 1 is the maximum)
In short: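 Transient transfection of HepG2 with multiple reporter units → chemical dosing, 24 h → total RNA isolation → RT with oligo(dT) → reporter-specific PCR, 6-FAM primer extension, HpaI digest → capillary electrophoresis. Positive direction vs DMSO control.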

[12] = target: Retinoic acid receptor alpha (Homo sapiens) (UniProt P10276); test: ATG_RARa_TRANS: Attagene TRANS-FACTORIAL HepG2 Assay for human Retinoic Acid Receptor alpha (RARa) (AID 2283005; active means hit-call score of the fitted dose curve at least 0.9, where 1 is the maximum)
In short: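 HepG2 cells transiently transfected with multiple reporter units expressing chimeric RARα-GAL4 fusion, with GAL4-UAS-driven reporters. After 24 h compound exposure, reporter mRNA induction quantified by RT-PCR and capillary electrophoresis with fluorescent labeling; gain-of-signal fitted relative to DMSO control.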

[13] = BSK_3C_Proliferation: Cell Proliferation Assessment in the BioMAP Diversity Plus: 3C Assay (AID 2283006); conditions: primary human endothelial cells (HUVEC);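 on AC50: potency may reflect either rise or fall in cell number versus DMSO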
In short: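 HUVEC, sub-confluent; 48 h chemical exposure; 10% TCA fix, 0.1% SRB stain, A560 total protein. Gain or loss of signal fitted both directions vs DMSO control.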

[14] = target: Peroxisome proliferator-activated receptor gamma (Homo sapiens) (UniProt P37231); test: ATG_PPARg_TRANS: Attagene TRANS-FACTORIAL HepG2 Assay for human Peroxisome Proliferator-activated Receptor-gamma (PPARg) (AID 2283007; active means hit-call score of the fitted dose curve at least 0.9, where 1 is the maximum)
In short: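 Multiplexed reporter transcription units in HepG2, 24 h dosing, reporter transcripts quantified by fluorescent RT-PCR and capillary electrophoresis. Increase over DMSO scored.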

[15] = target: Nuclear receptor subfamily 1 group I member 2 (Homo sapiens) (UniProt O75469); test: ATG_PXR_TRANS: Attagene TRANS-FACTORIAL HepG2 Assay for human Pregnane X Receptor (PXR) (AID 2283008; active means hit-call score of the fitted dose curve at least 0.9, where 1 is the maximum)
In short: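 HepG2 transfected (FuGene 6) with GAL4-UAS reporter units + PXR-Gal4 chimera; dosed 24 h. Total RNA → oligo(dT) RT → PCR → 6-FAM primer extension → HpaI cut → CE. Gain-of-signal vs DMSO.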

[16] = target: human Retinoic Acid Receptor gamma (RARg), RARG (gene 5916) (UniProt P13631); test: ATG_RARg_TRANS: Attagene TRANS-FACTORIAL HepG2 Assay for human Retinoic Acid Receptor gamma (RARg) (AID 2283009; active means hit-call score of the fitted dose curve at least 0.9, where 1 is the maximum)
In short: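 Readout: reporter transcript levels via RT-PCR, 6-FAM primer-extension labelling, HpaI digestion and capillary electrophoresis. Cells: HepG2 carrying transfected RARg-GAL4 chimera plus UAS reporter set. Dosing 24 h; DMSO negative control.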

[17] = target: Retinoic acid receptor RXR-alpha (Homo sapiens) (UniProt P19793); test: ATG_RXRa_TRANS: Attagene TRANS-FACTORIAL HepG2 Assay for human Retinoid X Receptor alpha (RXRa) (AID 2283012; active means hit-call score of the fitted dose curve at least 0.9, where 1 is the maximum)
In short: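 Read-out: fluorescent reporter-transcript fragments quantified by capillary electrophoresis after RT-PCR. Transiently transfected HepG2 cells carrying GAL4-UAS reporters and NR-GAL4 chimeras were exposed to chemical for 24 h; activity scored as increase over DMSO.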

[18] = target: human Peroxisome Proliferator-activated Receptor alpha (PPARa), PPARA (gene 5465) (UniProt Q07869); test: ATG_PPARa_TRANS: Attagene TRANS-FACTORIAL HepG2 Assay for human Peroxisome Proliferator-activated Receptor alpha (PPARa) (AID 2283001; active means hit-call score of the fitted dose curve at least 0.9, where 1 is the maximum;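 on AC50: potency for gain of reporter signal over DMSO so agonist or activator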)
In short: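 Exposure: 24 h, transiently transfected HepG2 cells. Endpoint: GAL4-UAS reporter mRNA, RT-PCR with capillary electrophoresis fluorescence. Baseline: DMSO; increases fitted.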

[19] = target: human RAR-related Orphan Receptor beta (RORb), RORB (gene 6096) (UniProt Q92753); test: ATG_RORb_TRANS: Attagene TRANS-FACTORIAL HepG2 Assay for human RAR-related Orphan Receptor beta (RORb) (AID 2283010; active means hit-call score of the fitted dose curve at least 0.9, where 1 is the maximum)
In short: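 HepG2, transient MRTU transfection (GAL4-UAS reporters, exogenous NR-Gal4 chimeras); 24 h compound exposure; total RNA → RT-PCR → 6-FAM primer extension → HpaI digest → CE fluorescence. Positive direction vs DMSO baseline.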

[20] = BSK_3C_VCAM1: BioMAP Diversity Plus: 3C Assay for Vascular cell adhesion molecule 1 (VCAM1) Biomarker Activity (AID 2282999); conditions: BioMAP 3C HUVEC, VCAM1 ELISA, cytokine-stimulated; actives raise or lower the signal
In short: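 Vascular primary endothelium (human umbilical vein) was exposed to chemicals and assayed 24 h later. VCAM-1 levels came from ELISA, with DMSO serving as baseline for bidirectional fitting.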

Measured: AC50

Chain of Peroxisome proliferator-activated receptor gamma (Homo sapiens) (P37231 whole entry, looked up): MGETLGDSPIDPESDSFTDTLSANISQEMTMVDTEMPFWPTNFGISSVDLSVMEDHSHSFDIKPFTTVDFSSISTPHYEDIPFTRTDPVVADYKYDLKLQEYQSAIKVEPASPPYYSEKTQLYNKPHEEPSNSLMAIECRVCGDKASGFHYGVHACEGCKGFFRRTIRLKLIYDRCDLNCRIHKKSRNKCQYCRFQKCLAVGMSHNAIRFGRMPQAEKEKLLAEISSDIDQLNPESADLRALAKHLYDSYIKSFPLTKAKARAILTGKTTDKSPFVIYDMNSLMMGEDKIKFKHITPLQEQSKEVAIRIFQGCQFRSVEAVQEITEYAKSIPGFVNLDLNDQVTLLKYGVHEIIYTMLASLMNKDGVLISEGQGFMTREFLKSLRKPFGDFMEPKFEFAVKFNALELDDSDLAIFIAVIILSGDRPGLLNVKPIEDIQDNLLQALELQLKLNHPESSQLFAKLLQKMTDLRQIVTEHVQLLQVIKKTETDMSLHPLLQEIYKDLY
Chain of Retinoic acid receptor RXR-alpha (Homo sapiens) (P19793 whole entry, looked up, the tested form may be a part): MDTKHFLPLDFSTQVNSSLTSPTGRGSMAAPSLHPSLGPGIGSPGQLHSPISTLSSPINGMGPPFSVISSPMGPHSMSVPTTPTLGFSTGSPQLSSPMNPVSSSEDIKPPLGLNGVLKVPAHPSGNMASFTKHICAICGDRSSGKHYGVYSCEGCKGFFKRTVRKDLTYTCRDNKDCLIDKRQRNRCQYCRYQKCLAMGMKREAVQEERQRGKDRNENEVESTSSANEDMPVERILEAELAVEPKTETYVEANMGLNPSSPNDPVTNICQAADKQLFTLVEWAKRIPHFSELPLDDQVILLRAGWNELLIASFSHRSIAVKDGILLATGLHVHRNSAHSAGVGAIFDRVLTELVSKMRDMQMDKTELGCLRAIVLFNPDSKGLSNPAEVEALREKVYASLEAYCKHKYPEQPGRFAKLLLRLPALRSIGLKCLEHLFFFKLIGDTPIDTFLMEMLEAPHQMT
Chain of human Retinoic Acid Receptor gamma (RARg), RARG (gene 5916) (P13631 whole entry, looked up, the tested form may be a part): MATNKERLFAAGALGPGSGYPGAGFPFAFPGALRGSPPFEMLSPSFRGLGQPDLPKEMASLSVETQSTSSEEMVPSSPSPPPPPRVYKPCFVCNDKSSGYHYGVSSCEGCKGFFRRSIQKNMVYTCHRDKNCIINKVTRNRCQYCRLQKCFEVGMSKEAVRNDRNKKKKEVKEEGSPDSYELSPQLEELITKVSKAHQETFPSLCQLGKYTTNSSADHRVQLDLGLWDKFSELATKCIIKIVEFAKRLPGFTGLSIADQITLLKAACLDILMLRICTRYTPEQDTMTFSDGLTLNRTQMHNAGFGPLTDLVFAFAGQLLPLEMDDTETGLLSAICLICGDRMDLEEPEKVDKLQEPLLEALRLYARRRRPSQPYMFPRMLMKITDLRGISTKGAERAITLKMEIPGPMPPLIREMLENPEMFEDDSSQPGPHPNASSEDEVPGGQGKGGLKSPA
Chain of Myc proto-oncogene protein (Homo sapiens) (P01106 whole entry, looked up): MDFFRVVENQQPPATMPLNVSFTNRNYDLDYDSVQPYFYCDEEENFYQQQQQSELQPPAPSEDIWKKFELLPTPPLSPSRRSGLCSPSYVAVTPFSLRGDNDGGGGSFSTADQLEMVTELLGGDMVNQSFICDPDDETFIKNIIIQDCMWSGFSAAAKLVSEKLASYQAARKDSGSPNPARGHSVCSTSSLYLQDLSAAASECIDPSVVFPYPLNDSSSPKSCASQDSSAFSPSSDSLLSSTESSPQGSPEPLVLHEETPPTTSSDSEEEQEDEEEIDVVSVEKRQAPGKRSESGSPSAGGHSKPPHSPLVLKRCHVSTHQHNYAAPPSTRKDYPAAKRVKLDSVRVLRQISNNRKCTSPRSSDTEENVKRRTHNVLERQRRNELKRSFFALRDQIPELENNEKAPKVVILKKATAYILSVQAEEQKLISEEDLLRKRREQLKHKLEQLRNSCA
Chain of human RAR-related Orphan Receptor beta (RORb), RORB (gene 6096) (Q92753 whole entry, looked up, the tested form may be a part): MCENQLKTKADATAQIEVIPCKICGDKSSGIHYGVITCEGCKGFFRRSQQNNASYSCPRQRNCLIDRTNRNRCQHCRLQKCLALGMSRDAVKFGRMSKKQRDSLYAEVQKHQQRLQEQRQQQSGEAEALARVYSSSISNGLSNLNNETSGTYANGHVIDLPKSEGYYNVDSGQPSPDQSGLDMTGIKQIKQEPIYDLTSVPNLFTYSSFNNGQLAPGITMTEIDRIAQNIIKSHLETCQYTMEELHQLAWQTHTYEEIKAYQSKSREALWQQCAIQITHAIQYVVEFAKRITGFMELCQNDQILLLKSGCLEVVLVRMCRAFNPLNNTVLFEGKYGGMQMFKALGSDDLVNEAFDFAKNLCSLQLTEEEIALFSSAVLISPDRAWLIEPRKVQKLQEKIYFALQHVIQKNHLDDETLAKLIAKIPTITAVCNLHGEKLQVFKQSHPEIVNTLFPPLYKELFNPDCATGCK
Chain of human Peroxisome Proliferator-activated Receptor delta (PPARd), PPARD (gene 5467) (Q03181 whole entry, looked up, the tested form may be a part): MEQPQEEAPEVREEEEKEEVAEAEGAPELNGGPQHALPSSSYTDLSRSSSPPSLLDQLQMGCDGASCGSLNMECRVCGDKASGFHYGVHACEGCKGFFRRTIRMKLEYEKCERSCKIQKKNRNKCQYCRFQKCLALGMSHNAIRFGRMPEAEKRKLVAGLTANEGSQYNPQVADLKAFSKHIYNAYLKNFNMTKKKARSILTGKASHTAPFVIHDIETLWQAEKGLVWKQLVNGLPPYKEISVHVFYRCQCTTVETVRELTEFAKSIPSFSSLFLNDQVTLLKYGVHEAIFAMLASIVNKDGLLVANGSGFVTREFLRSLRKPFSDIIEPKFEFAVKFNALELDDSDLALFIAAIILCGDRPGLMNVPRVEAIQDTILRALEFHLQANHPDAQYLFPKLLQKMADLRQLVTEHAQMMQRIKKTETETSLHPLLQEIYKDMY
Chain of Cellular tumor antigen p53 (Homo sapiens) (P04637 whole entry, looked up, the tested form may be a part): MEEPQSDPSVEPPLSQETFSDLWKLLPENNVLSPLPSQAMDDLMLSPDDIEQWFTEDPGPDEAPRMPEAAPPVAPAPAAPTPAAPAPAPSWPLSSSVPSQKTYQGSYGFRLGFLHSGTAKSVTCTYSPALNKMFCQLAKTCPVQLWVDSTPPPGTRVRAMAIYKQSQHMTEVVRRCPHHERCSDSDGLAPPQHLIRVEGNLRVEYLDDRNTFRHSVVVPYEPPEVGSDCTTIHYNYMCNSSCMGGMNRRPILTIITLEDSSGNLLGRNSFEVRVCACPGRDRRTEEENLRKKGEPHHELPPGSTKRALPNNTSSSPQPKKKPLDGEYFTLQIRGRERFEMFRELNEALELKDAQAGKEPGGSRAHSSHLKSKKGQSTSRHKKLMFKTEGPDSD
Chain of Retinoic acid receptor alpha (Homo sapiens) (P10276 whole entry, looked up, the tested form may be a part): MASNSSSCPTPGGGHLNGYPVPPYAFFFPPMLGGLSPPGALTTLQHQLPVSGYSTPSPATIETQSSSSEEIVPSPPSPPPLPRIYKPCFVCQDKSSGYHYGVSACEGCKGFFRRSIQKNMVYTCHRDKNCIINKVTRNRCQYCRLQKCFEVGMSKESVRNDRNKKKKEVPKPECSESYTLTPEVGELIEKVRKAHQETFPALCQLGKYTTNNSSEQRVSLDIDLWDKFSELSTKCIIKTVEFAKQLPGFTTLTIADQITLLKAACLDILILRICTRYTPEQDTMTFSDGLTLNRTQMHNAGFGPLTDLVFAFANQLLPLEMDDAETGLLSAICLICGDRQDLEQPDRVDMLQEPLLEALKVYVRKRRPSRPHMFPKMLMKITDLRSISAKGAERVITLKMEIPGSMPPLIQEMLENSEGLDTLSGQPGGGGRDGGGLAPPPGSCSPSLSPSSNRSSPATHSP
Chain of human Retinoic Acid Receptor beta (RARb), RARB (gene 5915) (P10826 whole entry, looked up): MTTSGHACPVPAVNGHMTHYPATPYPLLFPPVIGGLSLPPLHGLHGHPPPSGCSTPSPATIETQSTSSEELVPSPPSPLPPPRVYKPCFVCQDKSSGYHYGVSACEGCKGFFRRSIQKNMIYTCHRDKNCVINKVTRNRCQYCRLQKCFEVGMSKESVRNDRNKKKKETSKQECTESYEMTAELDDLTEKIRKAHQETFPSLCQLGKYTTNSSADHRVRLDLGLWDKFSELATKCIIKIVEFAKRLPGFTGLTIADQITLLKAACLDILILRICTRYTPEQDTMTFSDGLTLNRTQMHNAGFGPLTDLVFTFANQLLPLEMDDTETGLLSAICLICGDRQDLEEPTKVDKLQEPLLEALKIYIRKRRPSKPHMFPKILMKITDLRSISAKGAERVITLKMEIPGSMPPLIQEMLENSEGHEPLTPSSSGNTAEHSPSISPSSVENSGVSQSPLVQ
Chain of Nuclear receptor subfamily 1 group I member 2 (Homo sapiens) (O75469 whole entry, looked up, the tested form may be a part): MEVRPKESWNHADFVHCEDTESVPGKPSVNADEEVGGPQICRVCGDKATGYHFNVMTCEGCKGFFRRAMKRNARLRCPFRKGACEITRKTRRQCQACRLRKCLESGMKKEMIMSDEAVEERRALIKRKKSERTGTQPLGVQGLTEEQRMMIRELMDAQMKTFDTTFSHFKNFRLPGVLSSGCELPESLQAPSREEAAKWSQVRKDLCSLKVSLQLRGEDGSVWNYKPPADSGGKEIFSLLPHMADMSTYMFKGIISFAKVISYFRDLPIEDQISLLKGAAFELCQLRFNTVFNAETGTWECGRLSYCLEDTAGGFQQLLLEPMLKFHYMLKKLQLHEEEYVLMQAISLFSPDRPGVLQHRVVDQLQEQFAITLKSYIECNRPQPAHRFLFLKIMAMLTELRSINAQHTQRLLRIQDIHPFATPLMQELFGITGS

CCC(=O)O[C@H]1CC[C@H]2[C@@H]3CCC4=CC(=O)CC[C@]4(C)[C@H]3CC[C@]12C
inactive: [1] | [2] | [4] | [5] | [9] | [11] | [12] | [14] | [15] | [16] | [17]
active: [1] 165 µM and 163 µM | [3] 158 µM [middle of 4 runs] | [4] 186 µM and 73.4 µM and 100 µM | [5] 100 µM | [6] 31.4 µM | [7] 24.9 µM | [8] 36 µM | [10] 35.8 µM | [13] 23 µM | [15] 27.8 µM

Clc1ccc(C(c2ccccc2Cl)C(Cl)(Cl)Cl)cc1 (stereo unspecified)
inactive: [1] | [2] | [3] | [4] | [5] | [18] | [9] | [14] | [15] | [16] | [19] | [17]
active: [1] 111 µM | [3] 41.4 µM and 39.6 µM and 21.3 µM | [4] 70.5 µM and 104 µM and 42.3 µM | [6] 20.9 µM | [7] 21.3 µM | [8] 20.3 µM | [10] 21.7 µM | [13] 7.61 µM | [15] 3.39 µM and 2.82 µM and 3.97 µM

NS(=O)(=O)C(F)(F)C(F)(F)C(F)(F)C(F)(F)C(F)(F)C(F)(F)C(F)(F)C(F)(F)F
active: [1] 27.6 µM | [2] 60.1 µM and 253 µM | [3] 28.9 µM and 268 µM and 15.4 µM | [4] 50 µM | [5] 112 µM | [6] 30.2 µM and 49.5 µM and 52.9 µM | [7] 29.9 µM and 42.3 µM and 44.1 µM | [20] 35.2 µM and 55 µM and 55.3 µM | [8] 30.6 µM and 46.8 µM and 54 µM | [18] 88.4 µM | [13] 30.3 µM and 38.9 µM | [14] 100 µM and 59 µM and 41.8 µM
inactive: [1] | [2] | [4] | [5] | [18] | [9] | [11] | [12] | [15] | [16] | [19] | [17]

Cc1cc(O)ccc1Cl
not listed: [12] | [19] | [20]
inactive: all other assays above

CC(C)(c1ccccc1)c1ccc(O)cc1
active: [1] 33.4 µM | [2] 53.1 µM and 50.4 µM | [3] 33.4 µM and 45.2 µM and 22.5 µM | [4] 54.7 µM and 33.4 µM | [5] 57 µM | [6] 30.5 µM | [7] 31.1 µM | [8] 35.3 µM | [10] 36.4 µM | [14] 18.3 µM | [15] 2.93 µM [middle of 4 runs]
inactive: [1] | [2] | [4] | [5] | [18] | [9] | [11] | [12] | [14] | [16] | [19] | [17]
